Each structure is given as a SMILES string. In all, about 360,000 compounds went through this assay and about 17,000 (4.7%) were called active. Another 5% or so got no clear call; they are omitted. Shown is part of a subset that was picked to be rich in actives. Unmarked numbers belong to inactive results. No stated cut-off is given here; in the data, active means activity change below about -50%; inconclusive means mostly about -30% to -49%; inactive means weaker than that.
On the % scale 0 is the no-effect control and ±100 the full control effect.

The experiment can be described thus: qHTS for Inhibitors of Inflammasome Signaling: IL-1-beta AlphaLISA Primary Screen. Conditions: THP-1 LPS/ATP IL-1B secretion, 16 h; at 57.5 µM, hits give low values. From the text:
Inflammasomes are a set of intracellular multi-protein complexes that enable autocatalytic activation of inflammatory caspases and drive the innate immune response to counter harmful agents. […] A qHTS assay, based on AlphaLISA technology, was developed to screen the Molecular Libraries Small Molecule Repository (MLSMR) to look for novel inflammasome inhibitors. The assay detects IL-1B using AlphaLISA anti-IL-1B acceptor and donor beads. A decreased emission signal, indicating reduced IL-1B secretion, is the desired outcome for this assay. NIH Chemical Genomics Center [NCGC] NIH Molecular Libraries Probe Centers Network [MLPCN] MLPCN Grant: MH095513 Assay Provider: Shyam Biswal Ph.D., Johns Hopkins University Immunity. 2012 Jul 27;37(1):85-95. PMID: 22819042 [2] Curr Pharm Des. 2012;18(16):2320-8. PMID: 22390695
Three microliters containing 3000 THP-1 cells were dispensed into the wells of solid, white, tissue culture treated Greiner 1,536-well plates. Library compounds and positive control, Glyburide, were pin-transferred (23 nL) by a Kalypsys pin-tool equipped with a 1,536-pin array, resulting in final compound concentration ranges of 2.5 nM to 57.5 uM. After 1 hr of cell culture incubation (37 °C, 5% CO2), 1 microL of 1 microg/mL lipopolysaccharide (250 ng/mL, final) and 5 mM ATP (1.25 mM, final) were added to stimulate the cells. After 16 hr of cell culture incubation with the compounds, 1.5 uL of anti-IL-1B acceptor beads (6 ug/mL, final) and biotinylated antibody (0.6 nM, final) were added to the plate, followed by a 1 hr incubation at ambient temperature. To detect the secreted IL-1B, 1.5 uL of AlphaLISA SA-Donor beads (24 ug/mL, final) were added, followed by 30 min of incubation in the dark at ambient temperature. The AlphaLISA signal was read by a PerkinElmer EnVision plate reader with an ultrasensitive luminescence detector and 1536 Plate HTS AlphaScreen aperture (excitation of 680nm and emission of 615nm).
Background: Quantitative high-throughput screening tests each substance at several concentrations.
`C(#CCN1CCOCC1)CCCN1CCOCC1`: the activity change was 26%.

`Cc1ccc(N2C(=O)C(CC(=O)Nc3cccc(F)c3)N(CCc3ccncc3)C2=O)cc1` (stereo unspecified): the activity change is -0.0392%.

For the compound `CN1OC[C@@H]2CN[C@H](c3ccc(-c4ccccc4)cc3)C[C@@H]21`, the activity change is -4.9%.

On to `O=C1NC[C@@H](c2ccccc2)OC(=O)[C@H](Cc2ccc(F)cc2)CC/C=C/C[C@H]1CC(=O)N(CCO)Cc1ccccc1`, for which the activity change was -57.4% (active).

As for `CCN1CCCC1CNC(=O)c1ccc2c(c1)NC(=O)/C(=C\c1ccccc1F)S2` (stereo unspecified), the activity change is -14.5%.

`CCc1ccc2c(c1)NC(=O)C2(C)Cc1ccc(OC(F)(F)F)cc1` (stereo unspecified): the activity change was -20.9%.

For `O=C1CCC(=O)N(O)CCCCCNC(=O)CCC(=O)N(O)CCCCCNC(=O)CCC(=O)N(O)CCCCCN1`, the activity change is 38.7%.

As to `COC(=O)c1cc(S(=O)(=O)NC2CCN(Cc3ccccc3)CC2)cn1C`, the activity change was -1.73%.

Regarding `Cc1ccc(NC(=S)NC(NC(=O)Cc2cccc3ccccc23)C(Cl)(Cl)Cl)cc1` (stereo unspecified), the activity change was 1.31%.

For the compound `Cc1ccc(Cc2c(-c3ccco3)nc3ccc(Cl)cn23)cc1`, the activity change is -76.3% (active).

As for `Cc1cccc(NC(=S)NCc2ccc3[nH]c4c(c3c2)CCCC4)c1`, the activity change was -10.4%.

In the case of `COc1ccccc1N1CCN(/N=C\C(Br)=C\c2ccccc2)CC1`, the activity change is -66.9% (active).

As for `COc1ccc(Cn2c(-c3ccc(Cl)cc3)c[n+]3ccccc23)cc1`, the activity change is -79.9% (active).

As for `O=C(/C=C/c1ccc(Cl)c([N+](=O)[O-])c1)c1ccc(O)cc1`, the activity change was -99.9% (active).

In the case of `NC(Cc1ccccc1)c1csc(Nc2cc(Oc3ccccc3)ncn2)n1` (stereo unspecified), the activity change is 0%.

Consider `COc1ccccc1C(=O)Nc1ccccc1C(=O)Nc1ccccc1`, for which the activity change was -4.71%.

On to `CN(C(=O)c1cccc(NC(=O)Cc2ccc(NC(=O)C3CCCN(C(=O)C4CCCC4)C3)cc2)c1)C1CCC1` (stereo unspecified), for which the activity change was -10.6%.

`COC(=O)COc1ccc(S(=O)(=O)N2CCOCC2)cc1`: the activity change is -50.5% (active).

With `O=c1cc(N2CCCCC2)c(-c2ccccc2)nn1Cc1cccc(F)c1`, the activity change is -2.53%.

In the case of `Cc1cc(C)cc(NC(=O)C2CCCN(S(=O)(=O)c3ccc4[nH]c(=O)ccc4c3)C2)c1` (stereo unspecified), the activity change was -11.9%.

Consider `O=C(c1c(Cl)cccc1Cl)N1CCN(c2cccc3[nH]ccc23)CC1`, for which the activity change is -73.5% (active).

Turning to `COc1ccc(S(=O)(=O)N2CCSCC2)cc1`, the activity change is 0%.

As to `Cc1ccc(C(C(=O)NCC2CCCO2)N(C(=O)c2snc(C(N)=O)c2N)c2ccc(C(C)C)cc2)o1` (stereo unspecified), the activity change is -54.6% (active).

Take `OC(c1ccc(Cl)cc1)c1ncc(-c2ccc(Cl)cc2)[nH]1` (stereo unspecified): the activity change is -2.78%.

With `CSc1ccccc1NC(=O)CN(C)CC(=O)Nc1ccc(Cl)cc1[N+](=O)[O-]`, the activity change was -0.613%.

With `CCOC(=O)C1C(C)C(C(C)(C)C)N(S(=O)(=O)c2ccc(C)cc2)C1c1ccccc1` (stereo unspecified), the activity change is -15.7%.

For the compound `O=C(/C=C/c1ccc(Cl)cc1)N1CCN(c2ccccc2[N+](=O)[O-])CC1`, the activity change was -78.3% (active).

Consider `COc1cccc(/C=C/C(=O)OCC(=O)N2CCCc3ccccc32)c1`, for which the activity change was -0.538%.

`COC(=O)C[C@H]1C=C[C@@H](NS(=O)(=O)c2ccc(C)cc2)[C@@H](CO)O1`: the activity change was 34.5%.

`CC(Sc1ccc(S(=O)(=O)N2CCN(C)CC2)cn1)C(=O)NC1CCCC(C)C1C` (stereo unspecified): the activity change was -7.4%.

`COc1cccc(/C=C2\SC(=S)N(CCCC(=O)N3CCOCC3)C2=O)c1`: the activity change was -22.2%.

As to `S=C(Nc1ccc(Cl)cc1Cl)N1CCCC1`, the activity change is -2.45%.

Consider `Clc1cccc(-c2nc3nc4ccccc4nc3n2Cc2ccco2)c1`, for which the activity change is -17.2%.

Turning to `CCc1nnc(NC(=O)c2cc(S(=O)(=O)N3CCN(CC)CC3)ccc2Cl)s1`, the activity change is 18.8%.

As to `CS(=O)(=O)N(CC(=O)N1CCCC1)Cc1ccccc1`, the activity change is 4.88%.

For `O=C1N(c2ccc(Cl)cc2)C(c2ccc(Cl)cc2)N2CCCN12` (stereo unspecified), the activity change is -5.15%.

On to `CC(=O)c1ccccc1NC(=O)COC(=O)C1COc2ccccc2O1` (stereo unspecified), for which the activity change is 22.8%.

Take `CC(C)OCC(O)CN1CCN(C(c2ccccc2)c2ccccc2)CC1` (stereo unspecified): the activity change was -6.29%.

With `CC1CN(CCOc2ccccc2[N+](=O)[O-])CC(C)O1` (stereo unspecified), the activity change was 7.14%.

As to `COc1ccc(/C=C(\NC(=O)c2ccc(OC)c(OC)c2)C(=O)NCCc2c[nH]c3ccccc23)cc1`, the activity change was -11.1%.

Regarding `O=C1OCCN1C(=O)[C@H]1[C@H](c2ccc(Cl)cc2)C(c2cccc(Cl)c2)=NN1c1ccc(Br)cc1`, the activity change is -23.1%.

For the compound `COC(=O)N(NC(=O)C(O)(C(C)C)C(C)C)c1ccccc1`, the activity change was 12.9%.

On to `COc1ccc(CC2c3cc(OC)c(OC)cc3CC[N+]2(C)CCC(=O)OCCCCCOC(=O)CC[N+]2(C)CCc3cc(OC)c(OC)cc3C2Cc2ccc(OC)c(OC)c2)cc1OC` (stereo unspecified), for which the activity change is -63.5% (active).

Take `COc1ccc(CNC(=O)Cc2ccc(-c3ccccc3)cc2)cc1OC`: the activity change is 0.934%.

Turning to `CCOC(=O)C1CCN(C(=O)c2ccc3c(=O)n4nc(Nc5ccccc5CC)sc4nc3c2)CC1`, the activity change was -8.29%.

Turning to `CC(C)(C)c1ccc(/C=C/C(=O)Nc2ncccn2)cc1`, the activity change is 0%.

Turning to `CCCCc1nc2ccccc2c(NC(=O)CN2CCN(C)CC2)c1CCC`, the activity change is -6.28%.

As to `O=C(/C(=C/c1cccc(Cl)c1)c1nc2ccccc2[nH]1)c1ccccc1`, the activity change is -95.6% (active).

On to `C/C(=N\Nc1ccc(Cl)nn1)c1ccccc1O`, for which the activity change was -63.2% (active).

On to `O=C(C1CCCO1)N1CCN(C(=O)C23CC4CC(CC(C4)C2)C3)CC1` (stereo unspecified), for which the activity change was 9.67%.

With `COc1ccccc1-c1nn(Cc2ccccc2)cc1C(=O)N1CCN(c2ncccn2)CC1`, the activity change is 1.02%.

For `Cc1nnc(NC(=O)CSc2nc(C3CCCCC3)nc3ccccc23)s1`, the activity change is -0.35%.

Take `COc1cccc(OCc2cc(C(=O)N3CCN(C(=O)c4ccco4)CC3)no2)c1`: the activity change is 6.56%.

As to `CCN(CC)CCNC(=O)c1ccc(NS(=O)(=O)c2ccc3c(c2)OCCO3)cc1`, the activity change is -6.92%.

`CC1(C(=O)NCc2ccc3c(c2)OCO3)CCN1C(=O)Cc1cccs1` (stereo unspecified): the activity change was -5.2%.

With `O=C(Nc1ccncc1)c1cc2ccccc2o1`, the activity change is -4.22%.

Take `O=C(c1ccc(CS(=O)(=O)c2ccccc2)o1)N1CCN(c2ccccc2)CC1`: the activity change is 41.8%.

As to `Nc1cccc(OCCCCCOc2cccc(N)c2)c1`, the activity change was -27.6%.

For `COc1ccc(N2C(=O)CC(N3CCC(C(N)=O)CC3)C2=O)cc1` (stereo unspecified), the activity change is -4%.

For the compound `CCCCCCNS(=O)(=O)c1ccccc1Br`, the activity change was 14%.

Consider `COCCn1c(SCC(=O)Nc2ccc(F)cc2F)nc2c(c1=O)SCC2`, for which the activity change was 18.2%.

Consider `Cc1ccc([C@H]2C[C@H](O)[C@@H](n3cc(COC(=O)c4ccccc4)nn3)CN2C(=O)C2CCCCC2)cc1`, for which the activity change is -14.7%.

Turning to `COC(=O)c1sccc1NC(=O)COc1ccc(Cl)cc1`, the activity change was -5.02%.

Regarding `CC1=C(C(=O)N2CCOCC2)CC(CC(=O)NCc2cccc3ccccc23)C(=O)N1CCC1=CCCCC1` (stereo unspecified), the activity change was -8.18%.

Regarding `O=C1C2C3C=CC(C3)C2C(=O)N1c1ncc([N+](=O)[O-])s1` (stereo unspecified), the activity change was 6.51%.

Regarding `COc1ccc(N2CCC(CNC(=S)Nc3c(C)cccc3C)C2)cc1` (stereo unspecified), the activity change was -82.6% (active).

Turning to `CNC(=O)C[C@H]1C(=O)N(c2ccc(OC)cc2)C[C@@H]1Cc1ccccc1`, the activity change is -12.1%.

`Cc1cc([N+](=O)[O-])ccc1NC1CCCC1`: the activity change is -6.41%.

Consider `CC(C)N=C1CCCC1C(=S)SSC(=S)C1CCCC1=NC(C)C` (stereo unspecified), for which the activity change is -104% (active).

With `O=C(CSc1nc2cccc(F)c2c(=O)n1-c1ccccc1)Nc1ccc2c(c1)CCC2`, the activity change is 0%.

Take `O=C(OCc1cn([C@@H]2C[C@H](c3ccc(Cl)cc3)N(Cc3cccs3)C[C@H]2O)nn1)c1ccccc1`: the activity change is 10.7%.

Take `c1ccc(-c2ccccc2OCCN2CCCCC2)cc1`: the activity change was -0.581%.

As to `CC1(C)OC(=O)C2=C(C[C@@H](C3CCCCC3)O[C@@H]2c2ccc(Cl)cc2)O1`, the activity change was 0%.

With `O=C1c2ccccc2C(=O)c2c1cccc2N1CCN(CCO)CC1`, the activity change is -59.1% (active).

Take `O=C(c1ccc(C(F)(F)F)cc1)N1CCC(=O)N([C@H](COCc2ccccc2)Cc2ccccc2)CC1`: the activity change was -29.6%.

Take `Cc1ccc2c(c1)C1CN(C)CCC1N2C(=O)c1ccccc1NS(=O)(=O)c1ccc(F)cc1C` (stereo unspecified): the activity change was 5.7%.

In the case of `Cc1cccc(NC(=O)COC(=O)CCc2ccccc2)c1C`, the activity change was 5.72%.

Turning to `COc1ccc(-c2cc(C(=O)NCCCN3CCCC3=O)c3ccccc3n2)cc1OC`, the activity change is 0%.

For the compound `O=C(Nc1ccc(Sc2ccc(Br)cc2)cc1)c1ccco1`, the activity change was -22.6%.

`Cc1c(OC(C)C(=O)N[C@@H](Cc2ccccc2)C(=O)O)ccc2c3c(c(=O)oc12)CCCC3` (stereo partly specified): the activity change is 11.6%.

For `OC(c1ccccc1)c1nc(-c2cnc3ccccc3c2)cs1` (stereo unspecified), the activity change is 32.8%.

Regarding `CCN1CCN(C(=O)CCN2C(=O)c3ccccc3C2=O)CC1`, the activity change was 15.8%.

For `CCN1CCCC1CNc1ncnc2c1[nH]c1ccc(F)cc12` (stereo unspecified), the activity change is -94.3% (active).

Turning to `CCOC(=O)C1(C)CCCN(C(=O)c2ccc(F)c(Cl)c2)C1` (stereo unspecified), the activity change is 7.31%.

Take `COC(=O)C[C@@H]1C=C[C@@H](NS(=O)(=O)c2cccc(OC)c2)[C@@H](CO)O1`: the activity change was -5.98%.

For `COc1ccc(OC)c(-n2cc3c(=O)n(C)c(=O)n(C)c3c2)c1`, the activity change was 33%.

`O=C1NC[C@H](CCCCN2C[C@H](Cc3ccccc3)N(Cc3ccccc3)C(=O)C2=O)N(CCc2ccc(O)cc2)C1=O`: the activity change is 0%.

Take `COc1ccc(C(=O)NCC(=O)N/N=C/c2ccc([N+](=O)[O-])o2)cc1OC`: the activity change is -85.8% (active).

As for `O=C1NC(=O)C(CCc2ccccc2)(c2ccccc2)N1` (stereo unspecified), the activity change is -4.4%.

For the compound `C=C(C)COc1ccc(-c2ncncc2-c2ccc(OC)cc2)c(O)c1`, the activity change was -58.4% (active).

Take `CCOc1cc2[nH]c(=S)n(Cc3ccc(C(=O)N4CCN(C)CC4)cc3)c(=O)c2cc1OCC`: the activity change is -53.6% (active).

The values are drawn from PubChem BioAssay AID743279 (National Center for Advancing Translational Sciences (NCATS), 2014).
